esBAF inh: SWI/SNF esBAF complex inhibition | mouse ES cells, Bmi1-luciferase knock-in reporter, 24 h; 100% = twice the neutral-well signal | reporter increase, % at 12.5 µM | 350,000 tested, 2% active | AID 602393; in the data active = activation above about 40%;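 note: 0% = median of the plate's neutral control wells and 100% = double that signal; a rise in the Bmi1 reporter signal indicates esBAF inhibition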
MITF TRPM1 HTS: increases MITF-driven TRPM1 promoter luciferase signal | activation, % at 12.5 µM | 300,000 tested, 0.75% active | SK-MEL-5 TRPM1-promoter luciferase, 24 h; % of positive control, neutral wells = 0;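 active = mean activation of at least 80% with every replicate also reaching 80%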;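 note: 0% = neutral control wells and 100% = parthenolide positive control wells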
C2C12 statin: protects C2C12 myotubes from simvastatin toxicity; ATP luminescence, 48 h; scaled: DMSO 0, geranylgeraniol control 100; rescue of ATP level, % at 7.49 µM; 330,000 tested, 0.78% active; AID 602340;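 active = mean ATP rescue above about 67%, or every replicate alone reaching that limit, limit read from the data, passing the limit was not always enough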;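 note: myotubes were challenged with 10 µM simvastatin during compound exposure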
Wnt act: activators of Wnt/beta-catenin signaling | Wnt/beta-catenin reporter cell assay, activator, plate reader | AID 743398 | 300,000 tested, 1.2% active | activation, % at 9.35 µM; in the data active = activation above about 30%, passing the limit was not always enough;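 note: 0% = neutral control wells and 100% = positive control wells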
Active calls of the source: *; ? = inconclusive; . = not tested or not shown. Rows were chosen to be rich in hits. Some 3% of all compounds tested hit in one or more screens of this group.

SMILES	esBAF inh	MITF TRPM1 HTS	C2C12 statin	Wnt act
COc1ccc(Nc2oc(-c3ccccc3)nc2C#N)cc1	47.1*	61.3	0.6	23.5
C[C@@H]1CCCCO[C@H](CN(C)C(=O)Cc2ccccc2)[C@@H](C)CN([C@@H](C)CO)C(=O)c2cc(NC(=O)CCCN(C)C)ccc2O1	1.3	.	.	.
N#Cc1cccc(-c2ccc3c(c2)[C@@H]2[C@@H](CCN2S(=O)(=O)c2ccccc2F)[C@@H](CO)N3)c1	-1.4	.	-9.5	.
C[C@@H]1CCCCO[C@H](CN(C)S(=O)(=O)c2ccc(Cl)cc2)[C@H](C)CN([C@@H](C)CO)C(=O)c2cc(NC(=O)C3CCCCC3)ccc2O1	-4.2	.	.	.
CC1CCc2c(sc(/N=C/c3ccco3)c2C(N)=O)C1 (stereo unspecified)	.	.	.	44.6*
O=C(Nc1ccc(F)cc1)Oc1ccccc1N1CCOCC1	.	.	.	2.3
O=C(Nc1cccc(-c2ccc(N3CCOCC3)nn2)c1)c1ccc(Cl)cc1	35.4	84.4*	-25.9	-2.0
CC1(C)Cc2c(C#N)c(SCCO)nc(N3CCOCC3)c2CO1	-2.6	-5.5	9.7	-2.0
C[C@@H]1CN([C@H](C)CO)C(=O)c2cc(-c3ccc(C#N)cc3)cnc2O[C@H]1CN(C)C(=O)CC1CC1	-1.7	.	2.7	.
CS(=O)(=O)Nc1ccc2c(c1)[C@H]1C[C@@H](CC(=O)NCC(F)(F)F)O[C@H](CO)[C@H]1O2	-4.0	.	-4.9	.
O=C(c1ccc(F)cc1)N1C[C@@H]2[C@H](c3ccccc31)[C@H](CO)N2C(=O)c1ccccc1	-3.8	.	14.3	.
COC(=O)c1ccc(-c2nc3ccc(C)cc3o2)cc1	52.5*	-5.8	5.1	55.4*
CCOC(=O)c1[nH]c2ccc(OC)cc2c1NC(=O)c1ccccc1C(=O)O	.	12.6	.	12.6
CSc1nc2ccc(NC(=O)c3ccc(=O)n(C)n3)cc2s1	.	3.6	.	12.5
CCOc1ccc(C(=O)N(CC)CC(=O)Nc2ccc3c(c2)OCCO3)cc1OCC	-6.0	2.8	9.9	-2.1
C[C@@H]1CN([C@@H](C)CO)C(=O)c2cc(NC(=O)NC3CCCCC3)ccc2O[C@H]1CN(C)C	-0.1	.	-19.0	.
Cc1ccc(S(=O)(=O)NCC(=O)OCC(=O)c2ccc(Br)s2)cc1	-10.1	-7.9	5.2	.
CSc1nc2ccc(NC(=O)c3ccc(=O)[nH]c3)cc2s1	1.4	-8.2	-17.6	-2.2
Cc1nc(NCCc2ccccc2)sc1C(=O)N(C)C	41.5*	41.2	4.3	7.8
O=C(O)CC(C(=O)O)n1nc(-c2ccccc2)cc1-c1ccccc1 (stereo unspecified)	58.3*	3.2	-8.5	.
Cc1nc(N)sc1-c1csc(N(C)c2ccc(O)cc2)n1	43.5*	37.7	94.0*	-2.7
CCCc1ccc2oc(C(=O)NCCc3cnn(C)c3)c(C)c2c1	47.4*	67.9	-7.1	29.9
CCCCCc1cc(=O)c2ccccc2o1	50.2*	36.2	-5.6	1.3
CCNC(=O)C[C@@H]1CC[C@@H]2[C@H](COc3ccc(NC(=O)Nc4c(C)noc4C)cc3C(=O)N2C)O1	-3.2	.	4.0	.
C(#CC1CCCCC1)c1ccc2c(c1)COc1c3ccccc3nn1-2	?	.	-38.8	35.3*
SMILES	esBAF inh	MITF TRPM1 HTS	C2C12 statin	Wnt act
CC(C)[C@@H](CO)NC(=O)c1ccc2c3n(nc2c1)-c1ccccc1CO3	-15.9	11.4	-65.4	6.0
Cc1noc(C)c1NC(=O)Nc1ccc2c(c1)C(=O)N([C@@H](C)CO)C[C@@H](C)[C@@H](CN(C)S(=O)(=O)c1ccc(F)cc1)O2	1.6	.	-17.2	.
Cc1cc(N2CCN(c3cccc(C)c3C)CC2)nc(-c2ccccc2)n1	-4.5	4.5	116.6*	-0.7
O=C(Cc1csc(NC(=O)Nc2cccc(Cl)c2)n1)NCc1cccnc1	12.7	31.7	7.8	-0.5
O=C(/C=C/c1cccc(F)c1)c1ccc(N2CCOCC2)cc1	13.0	36.1	12.1	-1.7
O=S(=O)(Cc1cc(-c2ccccc2Cl)no1)c1ccccc1	53.2*	89.9*	-11.8	-1.7
CO[C@@H]1CN(C)C(=O)c2cc(NC(=O)Nc3ccccc3)ccc2OC[C@@H](C)NC[C@@H]1C	3.5	.	-0.4	.
C/C=C/Cn1c(SCc2ccccc2)nc2c1c(=O)[nH]c(=O)n2C	6.0	.	116.5*	-3.6
CO[C@H]1CN(C)C(=O)c2ccc(NC(=O)Nc3cccc(F)c3)cc2OC[C@H](C)NC[C@H]1C	2.3	.	-7.8	.
Cc1cc2nc(-c3cccc(NC(=O)c4ccc(Br)o4)c3)oc2cc1C	8.6	2.4	-1.9	.
COc1cc(/C=N/NC(=O)c2cccs2)ccc1O	8.7	4.5	4.5	3.5
CC(C)C(=O)Nc1cccc(NC(=O)c2cc3ccccc3o2)c1	72.1*	.	1.1	26.8
O=[N+]([O-])c1cccc(C2=NC(c3ccccc3)CO2)c1 (stereo unspecified)	45.4*	27.0	23.4	?
CCCCn1c(N)c(N(Cc2ccccc2OC)C(=O)CC2OC(=O)c3ccccc32)c(=O)[nH]c1=O (stereo unspecified)	7.5	4.7	1.1	31.8*
CCc1ccc(Oc2cc(C)nc(N)n2)cc1	60.6*	53.3	-2.6	.
Cc1ccc(-c2ccc(SCC(=O)NC3CCCCC3)nn2)cc1	52.4*	42.0	0.3	4.2
CC(=O)Oc1ccc(Oc2ccc(-c3noc(C)n3)cc2)cc1	20.4	.	13.2	48.1*
CCOC(=O)c1sc2nc(-c3cccnc3)ccc2c1N	.	77.3	.	51.9*
C[C@@H]1CN([C@H](C)CO)S(=O)(=O)c2ccc(-c3ccncc3)cc2O[C@@H]1CN(C)C(=O)c1cccc(F)c1	-0.5	.	17.2	.
COc1ccccc1S(=O)(=O)N[C@H]1C=C[C@H](CC(=O)NCc2cccc(F)c2)O[C@@H]1CO	-3.6	.	-7.2	.
Cc1ccc2c(CN3CCC(C)CC3)cc(=O)oc2c1	59.3*	47.5	1.9	.
C[C@@H]1CN([C@H](C)CO)C(=O)c2cc(NS(=O)(=O)c3ccc(Cl)cc3)ccc2O[C@H]1CN(C)C(=O)Nc1ccccc1	-0.3	.	-9.7	.
Cc1cc2ncc(-c3ccccc3)nc2cc1C	-11.6	37.0	-25.6	44.8*
O=C(NCc1ccco1)c1ccccc1NS(=O)(=O)c1ccc2c(c1)OCCO2	6.6	7.3	108.6*	.
CN(C)S(=O)(=O)c1cccc(C(=O)N=C2N=C3C=CC(Cl)=CN3Cc3ccccc32)c1	.	26.1	.	63.5*
SMILES	esBAF inh	MITF TRPM1 HTS	C2C12 statin	Wnt act
C/C(=N/OC(=O)C1CC1)c1cc(-c2ccc(Cl)cc2)no1	.	89.4*	.	7.6
CN1[C@@H]2c3ccc(-c4cccc(F)c4)c(=O)n3C[C@H]1[C@H](CO)[C@H]2C(=O)Nc1nccs1	3.0	.	18.5	.
C/C(=C\C(=O)Nc1cc(C)on1)c1ccccc1	?	81.9*	-29.9	.
CCC(=O)Nc1c(C(=O)Nc2ccc3c(c2)OCCO3)oc2ccccc12	.	97.5*	.	36.4*
O=C(CCCCn1c(=O)[nH]c2ccsc2c1=O)NCCc1ccccc1	3.1	10.1	-3.7	37.3*
C[C@H](CO)N1C[C@H](C)[C@@H](CN(C)S(=O)(=O)c2cccs2)Oc2ccc(NC(=O)Nc3ccccc3)cc2CC1=O	-6.8	.	-26.2	.
CC1CCN(C(=O)COC(=O)c2cc(Cl)c3c(c2)OCO3)CC1	30.8	64.0	6.2	32.1*
COc1ccc(Nc2nnc(Cc3ccncc3)c3ccccc23)c(OC)c1	52.4*	4.1	-2.5	1.1
CC(C)NC(=O)N(C)C[C@@H]1Oc2ccc(N(C)C)cc2C(=O)N([C@H](C)CO)C[C@@H]1C	-0.8	.	15.7	.
Cc1noc(C)c1S(=O)(=O)Nc1ccc2c(c1)C(=O)N([C@@H](C)CO)C[C@@H](C)[C@@H](CN(C)S(=O)(=O)c1ccc(Cl)cc1)OCCCC[C@H](C)O2	3.2	.	140.0*	.

High-throughput results: PubChem BioAssay, Broad Institute
